Results as given in the supplement of paper PMC6555819.

Tests used:
Experiment in all cases: PBM binding z-score (relative to random genomic background probes); higher = stronger binding; sequences stand for … in GC…GCGATTGACAGCGTAGAATGAAGG
[1] = tested on: FXR:RXRa (NR concentration 270 nM, RXRa partner concentration 90 nM)
Procedure, shortened: (§1)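 Antibodies against each partner of ligand-free nuclear receptor dimers (one per run) detected binding on custom Agilent 4×180K protein-binding microarrays after 1 h incubation. The double-stranded probes had 34-nt variable regions carrying direct-repeat seeds, single-nucleotide variants, half-site ablations and random human genomic background sequences. Binding z-scores, from regression-normalized fluorescence, use the random background probes as reference.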

[2] = tested on: LXRa:RXRa (NR concentration 270 nM, RXRa partner concentration 90 nM)
Procedure, shortened: as §1

[3] = tested on: LXRa homodimer (NR concentration 270 nM)
Procedure, shortened: as §1

[4] = tested on: LXRb:RXRa (NR concentration 270 nM, RXRa partner concentration 90 nM)
Procedure, shortened: as §1

[5] = tested on: LXRb homodimer (NR concentration 270 nM)
Procedure, shortened: as §1

[6] = tested on: PPARa:RXRa (NR concentration 270 nM, RXRa partner concentration 90 nM)
Procedure, shortened: as §1

[7] = tested on: PPARg:RXRa (NR concentration 180 nM, RXRa partner concentration 90 nM)
Procedure, shortened: as §1

[8] = tested on: PPARg:RXRa 270nM:90nM, anti-RXR (NR concentration 270 nM, RXRa partner concentration 90 nM)
Procedure, shortened: as §1

[9] = tested on: PPARg:RXRa 30nM:10nM, anti-RXR (NR concentration 30 nM, RXRa partner concentration 10 nM)
Procedure, shortened: as §1

[10] = tested on: PPARg:RXRa 90nM:30nM, anti-RXR (NR concentration 90 nM, RXRa partner concentration 30 nM)
Procedure, shortened: as §1

[11] = tested on: PPARg:RXRa DBDmut IVT, anti-RXR (DBD mutation: RXRa K156A/R161A, NR concentration 270 nM, RXRa partner concentration 90 nM)
Procedure, shortened: as §1

[12] = tested on: PPARg:RXRa IVT, anti-PPARg (NR concentration 270 nM, RXRa partner concentration 90 nM)
Procedure, shortened: as §1

[13] = tested on: PPARg DBDmut:RXRa IVT, anti-PPARg (DBD mutation: PPARg1 K132A/R137A, NR concentration 270 nM, RXRa partner concentration 90 nM)
Procedure, shortened: as §1

[14] = tested on: PPARg DBDmut IVT, anti-PPARg (DBD mutation: PPARg1 K132A/R137A, NR concentration 270 nM)
Procedure, shortened: as §1

[15] = tested on: PPARg homodimer (NR concentration 180 nM)
Procedure, shortened: as §1

[16] = tested on: PXR:RXRa (NR concentration 270 nM, RXRa partner concentration 90 nM)
Procedure, shortened: as §1

[17] = tested on: PXR homodimer (NR concentration 270 nM)
Procedure, shortened: as §1

[18] = tested on: RARa:RXR (NR concentration 270 nM, RXRa partner concentration 90 nM)
Procedure, shortened: as §1

[19] = tested on: RARa homodimer (NR concentration 270 nM)
Procedure, shortened: as §1

[20] = tested on: RARb:RXRa (NR concentration 270 nM, RXRa partner concentration 90 nM)
Procedure, shortened: as §1

| Sequence | PBM binding z-score [1] | PBM binding z-score [2] | PBM binding z-score [3] | PBM binding z-score [4] | PBM binding z-score [5] | PBM binding z-score [6] | PBM binding z-score [7] | PBM binding z-score [8] | PBM binding z-score [9] | PBM binding z-score [10] | PBM binding z-score [11] | PBM binding z-score [12] | PBM binding z-score [13] | PBM binding z-score [14] | PBM binding z-score [15] | PBM binding z-score [16] | PBM binding z-score [17] | PBM binding z-score [18] | PBM binding z-score [19] | PBM binding z-score [20] |
| --- | --- | --- | --- | --- | --- | --- | --- | --- | --- | --- | --- | --- | --- | --- | --- | --- | --- | --- | --- | --- |
| CCTCGGAGGATAGAAGGTCAGAGCTGTCCGCTTT | 1 | 1.57 | 0.218 | 1.21 | -0.745 | 1.83 | -0.0434 | 1.26 | -0.528 | 0.571 | 0.306 | 0.12 | -1.89 | -1.62 | 1.56 | 1.38 | -0.0463 | 1.82 | 0.234 | 2.29 |
| CATCCAAGGTCATAGGAGGTCAGTGAAGACAGAT | 7.76 | 7.88 | 6.67 | 6.38 | 1.99 | 6.12 | 6.25 | 6.07 | 3.14 | 4.93 | 3.6 | 4.75 | 3.02 | 2.08 | 5.33 | 6.96 | 4.63 | 6.4 | 3.27 | 5.38 |
| CCGACTGGGGCGTAAGGTTACCATAAGCCAGCCC | 0.247 | 1.35 | -0.338 | 0.704 | -1.25 | 1.35 | 1.19 | 2.42 | 0.143 | 1.7 | 0.446 | 0.275 | -1.37 | -0.827 | 0.0631 | 0.213 | -0.391 | 0.883 | -0.676 | 1 |
| TCATATAGGTAAACGGGTGAAAGTCCGTAAGTTA | 0.647 | 0.398 | 0.0709 | 0.834 | -0.231 | 2.29 | 2.73 | 3.65 | 3.72 | 3.68 | 4.54 | 4.35 | 1.22 | 1.51 | 0.689 | 0.621 | 0.241 | 0.612 | 0.587 | 0.567 |
| ACTAGCAGGCCAAGTTTGGGTTACTCAAACAAAG | -0.336 | -0.429 | -0.394 | -0.296 | -0.552 | -0.051 | -0.32 | -0.325 | -0.354 | -0.657 | 0.764 | 0.439 | -1.56 | -0.888 | -0.611 | -0.324 | -0.543 | 0.00564 | -0.953 | 0.389 |
| CCAGACAGGTGAGAAGGTAACTCCGCCTCGATTA | -0.167 | -0.237 | 0.189 | -0.163 | -0.188 | 0.436 | 0.351 | 0.504 | -0.516 | 0.193 | 1.06 | 0.448 | -0.414 | -1.08 | 0.567 | -0.515 | -0.154 | 0.0222 | 0.152 | 0.539 |
| ATCTCTAGGTAAAGTTGAGTGAAAGATCGATAGA | 0.674 | 0.644 | -0.0419 | 0.163 | 0.646 | 0.992 | 1.37 | 2.56 | 1.23 | 2.07 | 2.32 | 2.1 | 0.815 | 1.27 | 0.789 | -0.222 | 0.345 | 0.0645 | 0.741 | 0.652 |
